Data published in PubChem BioAssay (EPA / NIEHS).
Activity calls are given as the source filed them. The calls were made as follows: active = hit-call score of the fitted dose curve at least 0.9, where 1 is the maximum; inactive = score below 0.9.

Each compound was assayed on CYP2C9 (gene 1559) (assay: LTEA_HepaRG_CYP2C9: Life Technologies and Expression Analysis (LTEA) Assay for CYP2C9 using HepaRG (AID 2283484)). Details: mRNA level, 48 h; actives raise or lower the signal.
Procedure, shortened: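 Differentiated human HepaRG cells were exposed 48 h in serum-free induction medium to eight half-log concentrations up to 100 uM in 0.5% DMSO. CYP2C9 mRNA was measured by qRT-PCR, normalized to ACTB, GAPDH and POLR2A, and fitted bidirectionally against DMSO.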

Structure (SMILES)	outcome
C1CNCCN1	inactive
Cc1ccc([N+](=O)[O-])cc1N	inactive
Nc1ccc(C(=O)O)cc1	inactive

These compounds were tested on CYP2E1 (gene 1571) (assay: LTEA_HepaRG_CYP2E1: Life Technologies and Expression Analysis (LTEA) Assay for CYP2E1 using HepaRG (AID 2283485)). Details: mRNA level, 48 h; actives raise or lower the signal.
Procedure, shortened: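 Differentiated HepaRG cells were treated in duplicate for 48 h with chemicals in 0.5% DMSO, from 100 uM downward in half-log dilutions. RNA was then analysed by qRT-PCR for CYP2E1 induction or loss.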

Structure (SMILES)	outcome	AC50
C1CNCCN1	inactive	
Cc1ccc([N+](=O)[O-])cc1N		32.4 µM (active)
Nc1ccc(C(=O)O)cc1	inactive	

Each compound was assayed on CYP4A11 (gene 1579) (assay: LTEA_HepaRG_CYP4A11: Life Technologies and Expression Analysis (LTEA) Assay for CYP4A11 using HepaRG (AID 2283486)). Details: mRNA level, 48 h; actives raise or lower the signal.
Procedure, shortened: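 Differentiated HepaRG cells, 48 h after plating, exposed in duplicate for 48 h to 8 half-log concentrations up to 100 uM in 0.5% DMSO in serum-free induction medium. CYP4A11 mRNA measured by TaqMan qRT-PCR, normalized to ACTB, GAPDH and POLR2A.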

Structure (SMILES)	outcome
C1CNCCN1	inactive
Cc1ccc([N+](=O)[O-])cc1N	inactive
Nc1ccc(C(=O)O)cc1	inactive

The compounds below were run on Cytochrome P450 3A4 (Homo sapiens) (UniProt P08684) (assay: LTEA_HepaRG_CYP3A4: Life Technologies and Expression Analysis (LTEA) Assay for CYP3A4 using HepaRG (AID 2283487)). Details: mRNA level, 48 h; actives raise or lower the signal.
Procedure, shortened: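 In a human hepatic line (HepaRG), duplicate wells were treated 48 h with up to 100 uM chemical in half-log dilutions. Endpoint: CYP3A4 mRNA induction or loss relative to 0.5% DMSO vehicle, by qRT-PCR.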

Chain of Cytochrome P450 3A4 (Homo sapiens) (P08684 whole entry, looked up): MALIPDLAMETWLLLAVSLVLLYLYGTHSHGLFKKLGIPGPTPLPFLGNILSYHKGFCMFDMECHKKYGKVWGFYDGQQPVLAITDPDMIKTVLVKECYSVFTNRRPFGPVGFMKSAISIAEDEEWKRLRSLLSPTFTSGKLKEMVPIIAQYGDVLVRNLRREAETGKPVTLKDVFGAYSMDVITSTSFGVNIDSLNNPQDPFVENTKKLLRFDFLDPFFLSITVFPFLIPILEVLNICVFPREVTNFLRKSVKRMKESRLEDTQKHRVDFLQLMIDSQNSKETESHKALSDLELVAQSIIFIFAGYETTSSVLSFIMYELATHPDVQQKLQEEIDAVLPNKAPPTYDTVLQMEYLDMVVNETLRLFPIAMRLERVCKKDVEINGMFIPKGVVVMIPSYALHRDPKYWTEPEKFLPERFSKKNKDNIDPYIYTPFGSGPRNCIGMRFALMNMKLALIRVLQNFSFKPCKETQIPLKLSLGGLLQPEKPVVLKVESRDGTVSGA

Structure (SMILES)	outcome
C1CNCCN1	inactive
Cc1ccc([N+](=O)[O-])cc1N	inactive
Nc1ccc(C(=O)O)cc1	inactive

Each compound was assayed on DNA damage-inducible transcript 3 (DDIT3), DDIT3 (gene 1649) (assay: LTEA_HepaRG_DDIT3: Life Technologies and Expression Analysis (LTEA) Assay for DNA damage-inducible transcript 3 (DDIT3) using HepaRG (AID 2283488)). Details: mRNA level, 48 h; actives raise or lower the signal.
Procedure, shortened: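 Changes in DDIT3 transcript, in either direction relative to 0.5% DMSO vehicle, were quantified by TaqMan qRT-PCR after 48 h chemical exposure of HepaRG cells at 8 concentrations, maximum 100 uM.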

Structure (SMILES)	outcome
C1CNCCN1	inactive
Cc1ccc([N+](=O)[O-])cc1N	inactive
Nc1ccc(C(=O)O)cc1	inactive

These compounds were tested on Pro-epidermal growth factor (Homo sapiens) (UniProt P01133) (assay: LTEA_HepaRG_EGF: Life Technologies and Expression Analysis (LTEA) Assay for Epidermal growth factor (EGF) using HepaRG (AID 2283489)). Details: mRNA level, 48 h; actives raise or lower the signal.
Procedure, shortened: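 HepaRG cells (~100,000/well, 48 h pre-culture) exposed in duplicate for 48 h in serum-free induction medium to 8 half-log concentrations up to 100 uM in 0.5% DMSO. EGF mRNA by qRT-PCR, normalized to ACTB/GAPDH/POLR2A; bidirectional fit versus DMSO.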

Structure (SMILES)	outcome
C1CNCCN1	inactive
Cc1ccc([N+](=O)[O-])cc1N	inactive
Nc1ccc(C(=O)O)cc1	inactive

What follows are compounds tested on Early growth response protein 1 (EGR1) transcription factor, EGR1 (gene 1958) (assay: LTEA_HepaRG_EGR1: Life Technologies and Expression Analysis (LTEA) Assay for Early growth response protein 1 (EGR1) transcription factor using HepaRG (AID 2283490)). Details: mRNA level, 48 h; actives raise or lower the signal.
Procedure, shortened: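 Differentiated human HepaRG cells in serum-free induction medium were exposed in duplicate for 48 h to eight concentrations (top 100 uM, half-log steps) in 0.5% DMSO. EGR1 mRNA was quantified by qRT-PCR, normalized to ACTB, GAPDH and POLR2A, and fitted bidirectionally versus DMSO.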

Structure (SMILES)	outcome
C1CNCCN1	inactive
Cc1ccc([N+](=O)[O-])cc1N	inactive
Nc1ccc(C(=O)O)cc1	inactive

The compounds below were run on Ezrin (EZR), EZR (gene 7430) (assay: LTEA_HepaRG_EZR: Life Technologies and Expression Analysis (LTEA) Assay for Ezrin (EZR) using HepaRG (AID 2283491)). Details: mRNA level, 48 h; actives raise or lower the signal.
Procedure, shortened: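 Gain or loss of EZR mRNA is scored relative to 0.5% DMSO in human HepaRG cultures treated 48 h with test chemicals in duplicate, eight half-log concentrations from 100 uM.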

Structure (SMILES)	outcome
C1CNCCN1	inactive
Cc1ccc([N+](=O)[O-])cc1N	inactive
Nc1ccc(C(=O)O)cc1	inactive

Each compound was assayed on Cytochrome P450 3A7 (Homo sapiens) (UniProt P24462) (assay: LTEA_HepaRG_CYP3A7: Life Technologies and Expression Analysis (LTEA) Assay for CYP3A7 using HepaRG (AID 2283492)). Details: mRNA level, 48 h; actives raise or lower the signal.
Procedure, shortened: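 Differentiated HepaRG cells in serum-free induction medium exposed 48 h in duplicate to 8-point half-log series from 100 uM top in 0.5% DMSO. CYP3A7 mRNA by qRT-PCR, normalized to ACTB/GAPDH/POLR2A, bidirectional fit versus DMSO.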

Chain of Cytochrome P450 3A7 (Homo sapiens) (P24462 whole entry, looked up): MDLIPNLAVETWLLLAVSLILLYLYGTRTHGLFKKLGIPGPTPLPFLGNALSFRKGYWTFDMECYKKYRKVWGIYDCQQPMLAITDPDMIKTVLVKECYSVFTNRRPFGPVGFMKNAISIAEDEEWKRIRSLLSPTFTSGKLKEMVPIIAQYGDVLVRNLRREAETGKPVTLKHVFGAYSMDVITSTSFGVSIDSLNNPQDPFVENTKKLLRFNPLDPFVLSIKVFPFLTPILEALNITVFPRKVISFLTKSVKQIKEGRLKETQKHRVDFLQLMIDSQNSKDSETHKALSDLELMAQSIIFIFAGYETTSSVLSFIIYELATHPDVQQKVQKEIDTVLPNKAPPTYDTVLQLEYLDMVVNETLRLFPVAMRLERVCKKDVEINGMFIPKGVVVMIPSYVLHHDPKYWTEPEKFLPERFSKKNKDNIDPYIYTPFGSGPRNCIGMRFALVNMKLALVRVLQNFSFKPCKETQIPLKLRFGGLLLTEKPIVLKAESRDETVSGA

Structure (SMILES)	outcome
C1CNCCN1	inactive
Cc1ccc([N+](=O)[O-])cc1N	inactive
Nc1ccc(C(=O)O)cc1	inactive

Each compound was assayed on CYP3A5 (gene 1577) (assay: LTEA_HepaRG_CYP3A5: Life Technologies and Expression Analysis (LTEA) Assay for CYP3A5 using HepaRG (AID 2283493)). Details: mRNA level, 48 h; actives raise or lower the signal.
Procedure, shortened: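 mRNA induction or loss of CYP3A5 assessed in HepaRG after 48 h dosing, 100 uM top concentration, duplicate wells; TaqMan qRT-PCR with ACTB, GAPDH, POLR2A normalization; 0.5% DMSO as negative control.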

Structure (SMILES)	outcome
C1CNCCN1	inactive
Cc1ccc([N+](=O)[O-])cc1N	inactive
Nc1ccc(C(=O)O)cc1	inactive
